According to the supplement of paper PMC10338343:
± gives the standard deviation.

Tested on: EfPiwi piRISC loaded with L1MC piRNA (26 nt)
Assay: pre-steady-state target cleavage rate (min^-1); auxiliary factor: 500 nM Ephydatia muelleri Gtsf1; guide: L1MC piRNA 5'p-UAACUAAAUACUAUGCAAGCUGUAGG; MIWI and MILI are mouse PIWI proteins and EfPiwi is from a freshwater sponge; tags in brackets are library labels; higher = faster piRNA-guided slicing of the target
How it was run: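 The pre-steady-state cleavage rate was derived from a burst-and-steady-state fit of Cleave-'n-Seq data. For these assays, 1 nM active affinity-purified piRISC loaded with a single synthetic guide was mixed with […] a transcribed, DNA-blocked target RNA library in HEPES–potassium acetate buffer at 33 °C, with or without 500 nM GTSF1 partner protein, for 0–8 or 0–960 min. Sequencing counts of uncleaved targets were normalised to depth and to weakly complementary targets, and k3 was capped at 0.0001 min^-1 after three trials were pooled.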

UCCUGCUACAGCUUGCAUAGUAUUAAGUUA and UCCUCCUACAGCUUGCAUAGUAUAUAGUUA are within error of each other in “pre-steady-state target cleavage rate” value: 0.0064 ± 0.0019 for the first, 0.00814 ± 0.0038 for the second.

Compared with UCCUGGUACAGCUUGCAUAGUAUUUAGUAUA, UCCUCCUACUGCUUGGAUAGUAUUUAGUUA is higher in “pre-steady-state target cleavage rate” value: 0.00633 ± 0.0024 for the first, 0.064 ± 0.012 for the second.

UCCUCCUACAGCAUGCAUAGUUUUUAGUUA and UCCUGCUACAAGCUUGCAUAGUAUUUAGUUA are within error of each other in “pre-steady-state target cleavage rate” value: 0.00379 ± 0.0028 for the first, 0.00475 ± 0.0013 for the second.

UCCUGCUAGAGCUUGCAAAGUAUUUAGUUA and UCCUCCUACAGCUUGGUUAGUAUUUAGUAA are within error of each other in “pre-steady-state target cleavage rate” value: 0.00607 ± 0.0018 for the first, 0.00533 ± 0.0032 for the second.

UCCUGGUACGCUUGCAUAGUAUUUAGUUA and UCCUGCUACAGCUAGCUUAGUAUUUAGUUA are within error of each other in “pre-steady-state target cleavage rate” value: 0.00582 ± 0.0027 for the first, 0.00973 ± 0.0029 for the second.

Going from UCCUGGAACAGCUUGCUAAGUAUUUAGUUA to “UCCUGGAUGAGCUUGCAUAGUAUUUAGUUA [g2:g21:cont:t1A]”, the “pre-steady-state target cleavage rate” value rises from 0.00374 ± 0.0032 to 0.0338 ± 0.0087.

UCCUGGUACAGCUUGCUUAGUAUUUAGUAA and UCCUCCUACAGCUAGCAUAGUUUUUAGUUA are within error of each other in “pre-steady-state target cleavage rate” value: 0.00376 ± 0.0023 for the first, 0.00442 ± 0.0017 for the second.

UCCUCCUACAGGUUGCAUAGUAUUUAGUAA and UCCUGCUACACGAUGCAUAGUAUUUAGUUA are within error of each other in “pre-steady-state target cleavage rate” value: 0.00547 ± 0.0022 for the first, 0.00905 ± 0.0024 for the second.

UCCUGCUACAGCUUCGAUAGUAUUUAGUUA and “UCCUGGAUGUCGAAGCAUAGUAUUUAGUUA [g2:g16:cont:t1A]” are within error of each other in “pre-steady-state target cleavage rate” value: 0.00756 ± 0.0026 for the first, 0.00352 ± 0.002 for the second.

First: UCCUGGAUCAGCUUGCAUAGUAAUUAGUUA
Second: UCCUGGAUGUCCUUGCAUAGUAUUUUAGUUA
The “pre-steady-state target cleavage rate” value of the first is higher: 0.0264 ± 0.0082 for the first, 0.00287 ± 0.0028 for the second.

First: UCCUCCUAAGCUUGCAUAGUAUUUAGUUA
Second: UCCUGGUAGAGCUUGCAUAGUUUUUAGUUA
The “pre-steady-state target cleavage rate” value of the first is higher: 0.0155 ± 0.0059 for the first, 0.0049 ± 0.0026 for the second.

First: UCCUGGUACAGCUUGCAUAGUAUUUUAGUUA
Second: UCCUCCUAGAGCUUGGAUAGUAUUUAGUUA
The “pre-steady-state target cleavage rate” value of the first is lower: 0.00849 ± 0.0042 for the first, 0.0312 ± 0.0067 for the second.

First: UCCUGCAACAGCAUGCAUAGUAUUUAGUUA
Second: UCCUGGAACAGCUUGCAUAGAAUUUAGUUA
The “pre-steady-state target cleavage rate” value of the first is higher: 0.0232 ± 0.0055 for the first, 0.0051 ± 0.0017 for the second.

UCCUCCAACAGCUAGCAUAGUAUUUAGUUA and UCCUGGAUCAGGUUGCAUAGUAUUUAGUAA are within error of each other in “pre-steady-state target cleavage rate” value: 0.00798 ± 0.0027 for the first, 0.00537 ± 0.0021 for the second.

First: UCCUGGAACAGCUAGCAAAGUAUUUAGUUA
Second: UCCUCCUACAAGCUUGCAUAGUAUUUAGUUA
The “pre-steady-state target cleavage rate” value of the first is lower: 0.00366 ± 0.0025 for the first, 0.0104 ± 0.0039 for the second.

Going from UCCUGGAUCUGGUUGCAUAGUAUUUAGUUA to UCCUGGUAGAGCUUGCUUAGUAUUUAGUUA, the “pre-steady-state target cleavage rate” value falls from 0.0604 ± 0.015 to 0.00885 ± 0.0045.

UCCUGCUAGCAGCUUGCAUAGUAUUUAGUUA and UCCUCCUACACGAUGCAUAGUAUUUAGUUA are within error of each other in “pre-steady-state target cleavage rate” value: 0.0598 ± 0.016 for the first, 0.0593 ± 0.017 for the second.

First: UCCUGCUACAGGUUGCUUAGUAUUUAGUUA
Second: UCCUGGAUCAGCUUGCAUUGUAUUAAGUUA
The “pre-steady-state target cleavage rate” value of the first is higher: 0.0276 ± 0.0074 for the first, 0.00314 ± 0.0017 for the second.

Compared with UCCUGCUACAGCUUGCUUAGUAUAUAGUUA, UCCUGGAACAGCUUGCUUUGUAUUUAGUUA is lower in “pre-steady-state target cleavage rate” value: 0.0125 ± 0.0047 for the first, 0.00396 ± 0.0025 for the second.

Going from UCCUCCUACAGCUUGCCAUAGUAUUUAGUUA to UCCUCCUACAGCUUGGUUAGUAUUUAGUUA, the “pre-steady-state target cleavage rate” value rises from 0.00595 ± 0.0024 to 0.0149 ± 0.006.
